Reference: PubChem BioAssay AID686979 (National Center for Advancing Translational Sciences (NCATS), 2013)
Screen size: about 420,000 compounds; about 50,000 (12%) were called active. Not shown: some 26% with an inconclusive outcome. The call rests on the fitted dose curve; in most records, active means well fitted inhibition curve with a large enough effect; inconclusive means small, poorly fitted or top-dose-only effect; inactive means flat fitted curve, though single readings scatter. The entries come from a sample that favours actives as a whole. Entries that show only a call come without a potency.

test: qHTS for Inhibitors of human tyrosyl-DNA phosphodiesterase 1 (TDP1): qHTS in cells in presence of CPT; settings: chicken DT40 Tdp1-/-;hTDP1 cells + 20 nM CPT, ATP luminescence, 48 h; series mostly up to 46.2 µM; further: nearly all actives have a fitted effect of over 55% in size
Procedure, shortened: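 Chicken DT40 Tdp1-/- cells stably complemented with human TDP1 were seeded at 400 cells/well in medium containing 20 nM camptothecin, exposed to pin-transferred compounds, and grown at 37 °C for at least 48 hr. Viability was read as ATP luminescence.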
Potency means the concentration at half of the fitted maximal effect.

Row | SMILES | Potency | activity change, negative = growth inhibition
1 | CC1COc2ccccc2N1C(=O)c1ccc(F)cc1 (configuration not stated) | inactive | –
2 | CCCc1cc(=O)[nH]c(SCC(=O)c2c(N)n(CC(C)C)c(=O)n(C)c2=O)n1 | 7.31 µM (active) | –
3 | CN(C)CCCNC(=O)c1cc(C(=O)Cc2ccc(Cl)cc2)c[nH]1 | inactive | –
4 | O=C(CNS(=O)(=O)c1cccc(C(F)(F)F)c1)Nc1ccccc1F | inactive | –
5 | COc1cc(OC)cc(C(=O)NNC(=O)Cc2cccs2)c1 | inactive | –
6 | CCS(=O)(=O)Nc1ccc(C2=NN(C(C)=O)C(c3cccs3)C2)cc1 (configuration not stated) | 4.11 µM (active) | –
7 | CCOc1nc(-c2ccc(OC)cc2)ccc1-c1noc(-c2cc(OC)c(OC)c(OC)c2)n1 | 5.17 µM (active) | –
8 | CCc1ccc(NC(=O)CSc2nc3c([nH]c4ccccc43)c(=O)n2-c2cccc(OC)c2)cc1 | inactive | –
9 | O=C(c1cccc(Cl)c1)N1CCN(Cc2ccccc2)CC1 | inactive | –
10 | Cc1c(C)n(Cc2ccc(Cl)cc2)c2ccc(C(=O)NCCc3ccc(S(N)(=O)=O)cc3)cc12 | 18.4 µM (active) | –
11 | CCC(C)(C)NC(=O)CN(C(=O)C(=O)Nc1ccc2c(c1)OCCO2)C(C)(C)CC | inactive | –
12 | CC(C)(C)NC(=O)Cn1cnc2cc([N+](=O)[O-])ccc2c1=O | inactive | –
13 | COC(=O)c1ccc(C(=O)NC2CC(C)(C)Cc3c2cnn3-c2ccc(F)cc2)nc1 (configuration not stated) | 1.84 µM (active) | –
14 | O=c1c2ccccc2nc2n1C1(CCCCC1)Cc1ccccc1-2 | 16.4 µM (active) | –
15 | COC(=O)COc1ccc2c(c1C)O/C(=C\c1ccco1)C2=O | inactive | –
16 | Clc1cc(NC2CCCCC2)ncn1 | inactive | –
17 | Cc1ccsc1/C=N/n1c(=S)[nH]nc(C)c1=O | 16.4 µM (active) | –
18 | Cc1[nH]c(C)c(S(=O)(=O)N2CCC(C)CC2)c1C(=O)N1CCCC1 | inactive | –
19 | CCCN(C(=O)CSc1nnc(N)s1)c1c(N)n(Cc2ccccc2)c(=O)[nH]c1=O | inactive | –
20 | COc1cccc(CNC(=O)CN(C)S(=O)(=O)c2ccc3c(c2)c(=O)n(C)c(=O)n3C)c1 | inactive | –
21 | O=C(c1ccc(S(=O)(=O)c2ccccc2)cc1)N1CCCCCC1 | inactive | –
22 | Cc1oc(-c2ccccc2F)nc1CN1CCC(C(=O)NCCc2ccc(Cl)cc2)CC1 | 13 µM (active) | –
23 | CCCSc1nc2c(c(=O)[nH]c(=O)n2C)n1CCc1ccccc1 | inactive | –
24 | O=C(COC(=O)COc1cccc(F)c1)NCC1CCCCC1 | inactive | –
25 | COc1ccc(C(C)NC(=S)NC2CCCCC2)cc1OC (configuration not stated) | inactive | –
26 | CCOC(=O)c1nc(C)n(-c2ccc(Cl)cc2Cl)n1 | inactive | –

Row | SMILES | Potency | activity change, negative = growth inhibition
27 | CCOc1ccc(NC(=O)CN(C)C(=O)c2cccc(S(=O)(=O)N3CCCC3)c2)cc1OCC | inactive | –
28 | Cc1ccc(/C=N/NC(=O)COc2ccccc2-c2ccccc2)cc1 | 0.164 µM (active) | –
29 | COc1ccc(-c2cn3nc(N4CCCC(C(=O)NCCCOC(C)C)C4)sc3n2)cc1 (configuration not stated) | 13 µM (active) | –
30 | O=S(=O)(c1ccc(Br)cc1)c1nnn2c1nc(NC1CCCCCC1)c1sccc12 | inactive | –
31 | CCc1ccc(NC(=O)C2CCCN2S(=O)(=O)c2ccc3nc(-c4ccccc4)[nH]c3c2)cc1 (configuration not stated) | 23.1 µM (active) | –
32 | Cc1ccc(CN(C(=O)c2ccccc2[N+](=O)[O-])c2ccccn2)cc1 | 11.6 µM (active) | –
33 | COc1ccc(C)cc1NC(=O)NCCCCc1ccccc1 | inactive | –
34 | COc1ccccc1NC(=O)C[n+]1ccccc1 | inactive | –
35 | COc1ccc(OCC(=O)N2CCN(C(=O)COc3ccccc3)CC2)cc1 | inactive | –
36 | Cc1nnc(OCC(=O)NCCC2=CCCCC2)c2ccccc12 | inactive | –
37 | Cc1ccc(Nc2cc(=O)n(C3CCCCC3)c(=O)[nH]2)cc1C | inactive | –
38 | CCCNC(=O)C1(C)CCCN(Cc2cccc(C(F)(F)F)c2)C1 (configuration not stated) | 18.4 µM (active) | –
39 | Fc1ccc(/C=N/n2c(COc3ccccc3)n[nH]c2=S)cc1 | inactive | –
40 | Cc1cc(NC(C)C)n2c(nc3ccccc32)c1C#N | inactive | –
41 | Cc1ccc(C(=O)NNc2ncnc3ccccc23)cc1 | inactive | –
42 | CC1CCCN(c2csc3ccc(F)cc3c2=O)C1 (configuration not stated) | inactive | –
43 | CCN(C(=O)CSc1nc(N)cc(=O)[nH]1)C1CCS(=O)(=O)C1 (configuration not stated) | inactive | –
44 | O=C(Nc1ccccc1Br)c1cc(CN2CCCC2)on1 | inactive | –
45 | O=C(NCc1ccc2c(c1)OCO2)c1ccc(Cl)s1 | inactive | –
46 | Cc1cccc(CCNC(=O)Cn2ncc3c([nH]c4ccc(C)cc43)c2=O)c1 | inactive | –
47 | Cc1cc(C)cc(NC(=O)CSc2oc(-c3ccccc3)nc2S(=O)(=O)c2ccc(Cl)cc2)c1 | 5.17 µM (active) | –
48 | C[C@@H](NC(=O)[C@@H]1Cc2ccccc2CN1)C(=O)NC1CCCC1 | inactive | –
49 | CCOc1ncccc1C(=O)Nc1ccc(S(=O)(=O)Nc2nc(C)cc(C)n2)cc1 | inactive | –
50 | Cc1ccc2nc(-c3ccncc3)cc(C(=O)Nc3ccc4c(c3)OCCO4)c2c1 | 18.4 µM (active) | –
51 | C[C@H]1CN([C@@H](C)CO)C(=O)CCCn2cc(nn2)CO[C@@H]1CN(C)C(=O)Nc1ccccc1 | inactive | –
52 | CCN(CCN(C)C)C(=O)c1ccc2nc(C)c(N(C)C(=O)CCc3ccccc3)n2c1 | inactive | –

Row | SMILES | Potency | activity change, negative = growth inhibition
53 | O=c1[nH]c2cc(Br)ccc2n2cccc12 | inactive | –
54 | CCOC(=O)c1c(C)oc2nc(C)nc(N3CCN(c4ccc(OC)cc4)CC3)c12 | 7.31 µM (active) | –
55 | CC(C)C(=O)Nc1oc(-c2ccccc2)cc1C#N | inactive | –
56 | O=c1onc(-c2c(F)cccc2F)n1-c1ccccc1Cl | inactive | –
57 | N#Cc1nc(COc2ccc(-c3ccccc3)cc2)oc1NCc1cccnc1 | 6.51 µM (active) | –
58 | O=C(C1CCCO1)N1CCN(C(=O)C23CC4CC(CC(C4)C2)C3)CC1 (configuration not stated) | inactive | –
59 | Oc1cc(O)c2c(c1)OC(c1ccc(O)c(O)c1)C(O)C2 (configuration not stated) | inactive | –
60 | O=C1CCC(CCC(=O)N2CCCC(C(=O)c3ccc(Cl)cc3)C2)=NN1 (configuration not stated) | inactive | –
61 | NC(=O)c1sc(-c2ccsc2)cc1N | inactive | –
62 | Cc1cc(C)nc(Nc2cc([N+](=O)[O-])ccc2C)n1 | inactive | –
63 | Cc1ccc(C)c(C(=O)N2CCC(n3nccc3NC(=O)C3CC3)CC2)c1 | inactive | –
64 | Cc1nc2c(c(C)nn2-c2ccccc2)c(C)c1C | inactive | –
65 | CCNC(=O)CCc1nc(-c2ccc(C)cc2)no1 | inactive | –
66 | CCn1cc(C(=O)N2CC(C)CC(C)C2)c(=O)c2cc(S(=O)(=O)N3CCCC3)ccc21 (configuration not stated) | inactive | –
67 | Cc1cc(OCCCN2CCN(Cc3ccccc3)CC2)ccc1[N+](=O)[O-] | 23.1 µM (active) | –
68 | O=C1NC(c2cccc(Cl)c2)Nc2ccccc21 (configuration not stated) | 13 µM (active) | –
69 | Cc1ccc(OCc2nc3ccccc3n2C)cc1 | inactive | –
70 | C=CCSc1ccc(S(=O)(=O)N2CCN(C)CC2)cn1 | inactive | –
71 | Nc1c(N(CCCO)C(=O)C2CCCC2)c(=O)[nH]c(=O)n1Cc1ccccc1 | inactive | –
72 | O=c1[nH][nH]c(=O)c2cc(N3CCCC3)ccc12 | inactive | –
73 | COc1ccc(S(=O)(=O)N2CCOC23CCN(S(=O)(=O)c2ccc([N+](=O)[O-])cc2)CC3)cc1 | 11.6 µM (active) | –
74 | O=C(COc1ccc(NC(=O)c2ccccc2[N+](=O)[O-])cc1)c1ccc(F)cc1 | inactive | –
75 | C=CCOc1cccc(C2C(C(=O)c3ccc(C)o3)=C(O)C(=O)N2CCCn2ccnc2)c1 (configuration not stated) | inactive | –
76 | COc1ccc(C(=O)CCc2ccccc2O)c(OC)c1 | inactive | –
77 | O=C1NCC(Nc2ccccc2)C(=O)N1 (configuration not stated) | inactive | –
78 | O=C(NCc1ccncc1)C(=O)NCc1ccco1 | inactive | –

Row | SMILES | Potency | activity change, negative = growth inhibition
79 | Cc1cccc(C(=O)OCC(=O)Nc2sccc2C(N)=O)c1C | inactive | –
80 | CC(=O)Nc1ccc(NC(=O)CC2CCCC2)cc1 | inactive | –
81 | COc1ccc(C(=O)Nc2ccc(S(=O)(=O)Nc3onc(C)c3C)cc2)cc1OC | inactive | –
82 | COc1ccc(CCNC(=O)Cn2c(=O)n(-c3ccccc3)c(=O)c3c(C)c(C)sc32)cc1OC | inactive | –
83 | CCOc1ccc2nc(N(CCN(C)C)C(=O)c3ccc4ccccc4c3)sc2c1 | inactive | –
84 | CCOC(=O)c1nnn(-c2nonc2-n2cccc2)c1CN1CCOCC1 | inactive | –
85 | CCN(CC)C(=O)CSc1nc2ccccc2o1 | inactive | –
86 | CC(CCc1ccccc1)NC(=O)c1ccc(Br)o1 (configuration not stated) | inactive | –
87 | Cc1ccc(S(=O)(=O)N2CCC(C(=O)OCC(=O)N(C)c3ccccc3)CC2)cc1C | inactive | –
88 | CCC(C(=O)Nc1ccc2c(c1)OCCO2)c1ccccc1 (configuration not stated) | inactive | –
89 | C=C(Br)Cn1c(CCCC)nc2ccccc21 | 18.4 µM (active) | –
90 | COc1ccc(-c2cc(C(=O)NC(C(=O)O)C(C)C)c(C)o2)cc1OC (configuration not stated) | inactive | –
91 | CC1CCC2(CC1)NC(=O)N(CC(=O)NCc1ccco1)C2=O (configuration not stated) | inactive | –
92 | CC(C)(C)N(CC#CCC(O)(c1ccccc1)C1CCCC1)CCO (configuration not stated) | inactive | –
93 | O=C(Cc1cccs1)N/N=C/c1ccc(OCc2ccccc2)cc1 | inactive | –
94 | COc1ccccc1N(C)S(=O)(=O)c1ccc(Cl)c(C(=O)N2CCC(C(N)=O)CC2)c1 | inactive | –
95 | Cn1c(=O)c2c(SCC(=O)N3CCc4ccccc43)nc(-c3ccc(Cl)cc3)nc2n(C)c1=O | inactive | –
96 | COCC(=O)Nc1cc(C(=O)N2CCCC(c3ccccc3)CC2)c2c(c1)nc(-c1ccncc1)n2C (configuration not stated) | – | 6.88% [at 9.04 µM] (inactive)
97 | C=CCn1c(SCC(=O)c2c(N)n(C)c(=O)n(C)c2=O)nc2sc(CC)cc2c1=O | inactive | –
98 | O=C(NCCc1cccc(F)c1)C1CC(O)CN1C(=O)Nc1ccccc1 (configuration not stated) | inactive | –
99 | O=C(COc1ccccc1Cl)Nn1cnnc1 | inactive | –
100 | Cc1cccc(C(=O)OCC(=O)NCC(C)C)c1O | inactive | –
101 | O=C(O)c1ccc(S(=O)(=O)c2ccccc2)s1 | inactive | –
102 | COc1cc2nnn(-c3ccncc3)c2cc1OC | inactive | –
